For experiment [1], the system named is CRL-7250. The experiment is described as follows: Cytotoxic Profiling of Annotated Libraries Using Quantitative High-Throughput Screening (AID 1296008). Further: nearly all actives have a fitted effect of over 60% in size. On max response: on the % scale 0 is the no-effect control and ±100 the full control effect. Conditions: Five cell lines viability, CellTiter-Glo ATP luminescence, 48-72 h; max response: active compounds read low. Put shortly: (§1)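 Cytotoxicity was measured as CellTiter-Glo ATP luminescence, read after 10 min at room temperature. Compound treatment of the cells lasted 48 or 72 hr at 37 degrees Celsius in a qHTS format.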
(In general: In ATP-based viability assays light output follows the ATP content of the culture.)

Experiment [2] relates to HEK293. The description is as above. Conditions: Five cell lines viability, CellTiter-Glo ATP luminescence, 48-72 h; max response: active compounds read low. The method, boiled down: as §1
In experiment [3] the test system is HaCat. Described as above. Conditions: Five cell lines viability, CellTiter-Glo ATP luminescence, 48-72 h; max response: active compounds read low. Put shortly:
as §1

The test system of experiment [4] is KB-3-1. Described as above. The following applies: Five cell lines viability, CellTiter-Glo ATP luminescence, 48-72 h; max response: active compounds read low. The method, boiled down:
as §1

In experiment [5] the test system is NIH3T3. The experiment is described as above. The following applies: Five cell lines viability, CellTiter-Glo ATP luminescence, 48-72 h; max response: active compounds read low. Put shortly: as §1
Experiment [6] has as its system HEK293T. The experiment is described as follows: qHTS assay to identify novel small-molecules to repurpose for Merkel cell carcinoma treatment (AID 1296009). Further: nearly all actives have a fitted effect of over 60% in size. The following applies: MCC and control cell lines, CellTiter-Glo viability, 72 h; at 44.8 µM (top of the series) unless noted. Put shortly: (§2)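 After compound transfer in DMSO, plates were kept 72 hr at 37 degree celsius. Luminescent ATP signal from CellTiter-Glo served as viability measure, normalized against DMSO and no-cell controls.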
In general terms: qHTS replaces the single test concentration by a dilution series.

The test system of experiment [7] is MCC-13. The description is as above. Conditions: MCC and control cell lines, CellTiter-Glo viability, 72 h; series mostly up to 46 µM. The method, boiled down: as §2
Experiment [8] deals with MCC-26. The description is as above. Conditions: MCC and control cell lines, CellTiter-Glo viability, 72 h; series mostly up to 46 µM. The method, boiled down: as §2
The test system of experiment [9] is MKL-1. The experiment is described as above. Conditions: MCC and control cell lines, CellTiter-Glo viability, 72 h; series mostly up to 46 µM. Put shortly:
as §2

In experiment [10] the test system is MKL-2. The experiment is described as above. The following applies: MCC and control cell lines, CellTiter-Glo viability, 72 h; series mostly up to 46 µM. The method, boiled down:
as §2

For experiment [11], the system named is NIH3T3. The description is as above. Conditions: MCC and control cell lines, CellTiter-Glo viability, 72 h; at 44.8 µM (top of the series) unless noted. The method, boiled down:
as §2

The subject of experiment [12] is UISO. The description is as above. Conditions: MCC and control cell lines, CellTiter-Glo viability, 72 h; series mostly up to 46 µM. The method, boiled down:
as §2

In experiment [13] the test system is WaGa. The experiment is described as above. Conditions: MCC and control cell lines, CellTiter-Glo viability, 72 h; series mostly up to 46 µM. The method, boiled down:
as §2

For experiment [14], the system named is C33A. Briefly: Primary qHTS to identify gynecologic anti-cancer compounds using libraries of approved drugs and bioactive compounds (AID 1345084). Further: on the % scale 0 is the no-effect control and ±100 the full control effect; nearly all actives have a fitted effect of over 55% in size. Conditions: Gynecologic cancer cell panel viability, ATPlite luminescence, 48 h; series mostly up to 57.5 µM. Put shortly: (§3)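 48 h compound exposure at 37 C, 5% CO2; five-point qHTS. ATPlite luminescence readout of cell ATP.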

For experiment [15], the system named is CAOV3. The description is as above. Conditions: Gynecologic cancer cell panel viability, ATPlite luminescence, 48 h; series mostly up to 57.5 µM. The method, boiled down: as §3
For experiment [16], the system named is CASKI. The experiment is described as above. The following applies: Gynecologic cancer cell panel viability, ATPlite luminescence, 48 h; series mostly up to 57.5 µM. The method, boiled down: as §3
Experiment [17] relates to TAB113. The experiment is described as follows: qHTS profiling for inhibitors of Plasmodium falciparum proliferation (AID 504749). Further: nearly all actives have a fitted effect of over 60% in size. Further: potency means the concentration at half of the fitted maximal effect. The following applies: P. falciparum in erythrocytes, SYBR Green DNA, 72 h; series mostly up to 28.7 µM. Put shortly: (§4)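 Three-day growth assay of blood-stage parasites in erythrocytes (0.3% parasitemia, 2.5% hematocrit) at 37 C, 5% CO2, quantified by SYBR Green DNA staining after overnight detergent lysis.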

Experiment [18] has as its system TAB165. The description is as above. The following applies: P. falciparum in erythrocytes, SYBR Green DNA, 72 h; series mostly up to 28.7 µM. Put shortly: as §4
The subject of experiment [19] is W2. The experiment is described as above. The following applies: P. falciparum in erythrocytes, SYBR Green DNA, 72 h; series mostly up to 28.7 µM. The method, boiled down:
as §4

Experiment [20] relates to HACAT. Briefly: qHTS assay to identify novel small-molecules to repurpose for Merkel cell carcinoma treatment (AID 1296009). Further: nearly all actives have a fitted effect of over 60% in size. The following applies: MCC and control cell lines, CellTiter-Glo viability, 72 h; at 44.8 µM (top of the series) unless noted. The method, boiled down:
as §2

“And” between values parts separate entries of the source, which are not always exact repeats. Equal entries are not always repeated. Inconclusive results are not listed. Unmarked numbers belong to inactive results. The source made the active and inactive calls. The call rests on the fitted dose curve; in most records, active means well fitted curve in the direction sought with a large enough effect; inconclusive means small, poorly fitted or top-dose-only effect, or another doubt; inactive means no such curve, though single readings can be large; an effect the other way counts as inactive or inconclusive.

On to `CC(=O)OCC(=O)[C@@]1(O)[C@H](C)C[C@H]2[C@@H]3CCC4=CC(=O)C=C[C@]4(C)[C@@]3(F)[C@@H](O)C[C@@]21C`, for which the max response was 0.495% and 1.45% in experiment [1]; -2.05% in experiment [2]; -3.13% and -0.939% in experiment [3]; 31.1% and 2.64% in experiment [4]; 4.69% in [5]. The outcome in experiment [2], in experiment [4], in experiment [5], in experiment [6] and in [11] was inactive. Moreover, the Potency result in [7], in [8], in [9], in [10], in [12] and in experiment [13] was “inactive” each time. Moreover, the Potency result in experiment [14], in [15] and in experiment [16] was “inactive” in each case.

`CCC(C(=O)OCCN(CC)CC)c1ccccc1` (stereo not given): the Potency entry in experiment [17], in [18], in experiment [7], in [8], in experiment [9] and in [10] was “inactive” in each case. The Potency result in experiment [12], in experiment [13], in experiment [14], in [15] and in experiment [16] was “inactive” each time. Further, in [19], the Potency was 15.1 µM (active). Further, the call in [1], in experiment [3] and in experiment [20] was inactive. Moreover, the max response is 3.62% in [2], -12.7% in [4] and -17.3% in experiment [5].

As for `CC(C)(C)NC(=O)[C@@H]1CN(Cc2cccnc2)CCN1C[C@@H](O)C[C@@H](Cc1ccccc1)C(=O)N[C@H]1c2ccccc2C[C@H]1O`, the max response in experiment [1] is -1.33% and -2.61%; in experiment [2], 3.56%; in [3], -2.17%; in experiment [4], 9.13%; in [5], 1.79% and -2.96%. The molecule was classed as inactive in experiment [2], in experiment [3], in experiment [20] and in experiment [6]. The Potency result in experiment [7], in experiment [8], in experiment [9], in experiment [10], in [12] and in [13] was “inactive” throughout. Further, the Potency result in experiment [14], in experiment [15] and in experiment [16] was “inactive” each time.

For `CCCCC(=O)O[C@]1(C(=O)CO)CC[C@H]2[C@@H]3CCC4=CC(=O)CC[C@]4(C)[C@H]3[C@@H](O)C[C@@]21C`, the result in [1], in experiment [3] and in [20] was inactive. The max response is 3.34% in [2], -2.52% in experiment [4] and 1.69% in experiment [5]. Also, the Potency result in experiment [7], in experiment [8], in experiment [9], in experiment [10], in experiment [12] and in experiment [13] was “inactive” throughout. Besides, the Potency result in experiment [14], in experiment [15] and in [16] was “inactive” in each case.

In the case of `CN1[C@@H]2CC[C@H]1CC(OC(=O)c1c[nH]c3ccccc13)C2` (stereo not given in full), the max response was -2.71% in [1]; 4.73% in experiment [2]; 0.428% in [3]; -8.86% and -5.38% in [4]. Besides, the call in [1], in [2], in [3], in experiment [5], in [20] and in experiment [6] was inactive. Moreover, the molecule was classed as inactive in [11]. In addition, the Potency result in experiment [7], in experiment [8], in [9], in experiment [10], in experiment [12] and in experiment [13] was “inactive” each time. In addition, the Potency result in [14], in experiment [15] and in experiment [16] was “inactive” in each case.

The values are drawn from PubChem BioAssay (NCATS).
